40 compounds from PubChem BioAssay can be followed below.

Where a SMILES comes first, the peptide text is derived from it. The star is where a group is joined. Cbz = O=C(OCc1ccccc1)*; CH2F = FC*

The first assay in a line: sensitizers of A549 cells to miR-34 induction, primary screen, imaging, A549 dox-inducible miR-34, nuclei and caspase counts (AID 1347080). Note: test concentration not given here. As to conditions: A549 miR-34 inducible, Hoechst nuclei count, 48 h; measured here: relative caspase fold change +Dox/-Dox.
Turning to `CC(C)c1cccc(O)c(=O)c1`, the fold change is 1.02.

For the compound `CCCCC/C=C\C\C=C/C=C/C=C/[C@@H](SCC(NC(C)=O)C(=O)O)[C@@H](O)CCCC(=O)O` (stereo not given in full), the fold change was found to be 1.06.

Turning to `CCOC(=O)C1OC1C(=O)NC(CC(C)C)C(=O)NCCC(C)C` (stereo not given), the fold change is 0.67.

Turning to `CCCCCCCCCC(=O)N[C@H](CN1CCOCC1)[C@H](O)c1ccccc1`, the fold change was determined as 1.18.

In the case of `O=Cc1c2[nH]c3ccccc3c2cc2[nH]c3ccccc3c12`, the fold change was 1.33.

On to `CCCCCC(=O)/C=C/C=C\CCCCCCCC(=O)O`, for which the fold change was 1.29.

For `CCCCCCCCCCCCCCCCOC[C@H](CO)OC`, the fold change worked out at 0.894.

As to `CCCCC/C=C\C/C=C\CCCCCCCC(=O)NCC(=O)O`, the fold change came to 1.28.

In the case of `CCCCCCCCCCCCCCC[C@H](O)[C@H](N)CO`, the fold change was found to be 1.55.

For `CCCCCC1OC1C/C=C\C/C=C\C/C=C\CCCC(=O)O` (stereo not given), the fold change amounted to 1.73.

As for `CCCCC[C@H](O)/C=C/C=C\C/C=C\C/C=C\CCCC(=O)O`, the fold change turned out to be 1.58.

Take `CCCCCCCCCCOCCC(=O)O`: the fold change is 1.29.

On to `CCCCC[C@H](O)/C=C/C=C\CCCCCCCC(=O)O`, for which the fold change is 1.14.

On to `COCc1cc(O)c(O)c(O)c1-c1c(COC)cc(O)c(O)c1O`, for which the fold change is 0.626.

As for `CCCCC/C=C\C/C=C\C/C=C\CC1OC1CCCC(=O)O` (stereo not given), the fold change is 1.34.

On to `CCCCC/C=C\C/C=C\CCCCCCCC(N)=O`, for which the fold change came to 1.16.

As for `O=C(O)c1cc(N(Cc2ccccc2O)Cc2cc(O)ccc2O)ccc1O`, the fold change is 1.1.

With `CC(=O)N[C@@H](CSC/C=C(\C)CCC=C(C)C)C(=O)O`, the fold change amounted to 1.12.

On to `COCCCCCCCCCCCC(=O)O`, for which the fold change worked out at 1.11.

For `NCCNS(=O)(=O)c1cccc2cnccc12`, the fold change came out at 1.06.

Regarding `CC(C)[C@@H]1NC(=O)[C@H](Cc2ccccc2)NC(=O)[C@@H](CC(=O)O)NC(=O)CNC(=O)[C@H](CCCN=C(N)N)NC1=O`, the fold change amounted to 0.655.

Take `N#CC(C#N)=C(N)/C(C#N)=C/c1ccc2[nH]ccc2c1`: the fold change was 0.81.

In the case of `CCCCCCCCCCC/C=C\C/C=C\CCCC(=O)O`, the fold change came to 0.921.

As to `CCCCC/C=C\C/C=C\CC1OC1C/C=C\CCCC(=O)O` (stereo not given), the fold change is 1.19.

In the case of `CCCCC[C@H](O)/C=C/C=C\C=C\C=C\[C@@H](O)[C@@H](O)CCCC(=O)O`, the fold change was found to be 1.26.

As to `COC(=O)C[C@H](NC(=O)[C@H](C)NC(=O)[C@@H](NC(=O)OCc1ccccc1)C(C)C)C(=O)CF` (Cbz-Val-Ala-Asp(OMe)-CH2F), the fold change came to 0.772.

Take `CCCCCCCCCCCCCC(=O)N[C@@H](C)[C@H](O)c1ccccc1`: the fold change worked out at 0.985.

For `CC(=O)OCOC(c1cc([N+](=O)[O-])ccc1Oc1ccc(Br)cc1)P(=O)(OCOC(C)=O)OCOC(C)=O` (stereo not given), the fold change came out at 0.666.

For `CC(C)n1cnc2c(NCc3ccccc3)nc(NCCO)nc21`, the fold change came out at 1.24.

With `CCCCCCCCCCCCCCCC(=O)N[C@H](CN1CCOCC1)[C@H](O)c1ccccc1`, the fold change amounted to 1.57.

Consider `CCCCCCCCCCCCCCCC(=O)N[C@@H](COP(=O)(O)O)C(=O)O`, for which the fold change stood at 1.1.

As for `CCCCC/C=C\C\C=C/C=C/C=C/[C@@H](SC[C@H](NC(=O)CC[C@H](N)C(=O)O)C(=O)NCC(=O)O)[C@@H](O)CCCC(=O)O`, the fold change turned out to be 1.43.

As to `COc1c(C=O)c(O)cc2c1C(=O)c1ccccc1C2=O`, the fold change worked out at 0.797.

With `N#Cc1c(-c2ccccc2)no[n+]1[O-]`, the fold change stood at 1.

In the case of `CC12C=CC(=O)C=C1CCC1C2=CCC2(C)C1CC[C@@H]2C(=O)CN1CCN(c2cc(N3CCCC3)nc(N3CCCC3)n2)CC1` (stereo not given in full), the fold change stood at 1.43.

Regarding `CCCCCCCCCCCCC/C=C/[C@@H](O)[C@H](CO)NC(=O)CCCCCCCCCCCCCCC`, the fold change turned out to be 1.04.

Take `CC/C=C\C/C=C\C/C=C\CCCCCCCCCCCC(=O)O`: the fold change amounted to 0.936.

As for `CCCCC/C=C\C/C=C\C/C=C\C/C=C\CCCC(=O)O[C@@H](CO)COCCCCCCCCCCCCCCCC`, the fold change came to 1.06.

With `CCCCC[C@H](O)C/C=C1/C(=O)C=C[C@@H]1C/C=C\CCCC(=O)O`, the fold change was found to be 0.855.

Turning to `CCCCC/C=C\CC(O)/C=C/c1cccc(CC(O)CCCCO)n1` (stereo not given), the fold change was 1.4.

The assay is the same for the next values; noted with them: A549 miR-34 inducible, Hoechst nuclei count, 48 h; measured here: total cells with miR-34 induction; stronger effect = lower value.
With `CC(C)c1cccc(O)c(=O)c1`, the cell count came out at 1840.

In the case of `CCCCC/C=C\C\C=C/C=C/C=C/[C@@H](SCC(NC(C)=O)C(=O)O)[C@@H](O)CCCC(=O)O` (stereo not given in full), the cell count was 5780.

For the compound `CCOC(=O)C1OC1C(=O)NC(CC(C)C)C(=O)NCCC(C)C` (stereo not given), the cell count was found to be 8060.

`CCCCCCCCCC(=O)N[C@H](CN1CCOCC1)[C@H](O)c1ccccc1`: the cell count turned out to be 5550.

For `O=Cc1c2[nH]c3ccccc3c2cc2[nH]c3ccccc3c12`, the cell count amounted to 4820.

Regarding `CCCCCC(=O)/C=C/C=C\CCCCCCCC(=O)O`, the cell count was 5630.

In the case of `CCCCCCCCCCCCCCCCOC[C@H](CO)OC`, the cell count worked out at 4770.

As to `CCCCC/C=C\C/C=C\CCCCCCCC(=O)NCC(=O)O`, the cell count amounted to 6210.

For the compound `CCCCCCCCCCCCCCC[C@H](O)[C@H](N)CO`, the cell count amounted to 1060.

With `CCCCCC1OC1C/C=C\C/C=C\C/C=C\CCCC(=O)O` (stereo not given), the cell count was determined as 6230.

As to `CCCCC[C@H](O)/C=C/C=C\C/C=C\C/C=C\CCCC(=O)O`, the cell count is 5880.

For `CCCCCCCCCCOCCC(=O)O`, the cell count worked out at 5410.

Turning to `CCCCC[C@H](O)/C=C/C=C\CCCCCCCC(=O)O`, the cell count is 5740.

For the compound `COCc1cc(O)c(O)c(O)c1-c1c(COC)cc(O)c(O)c1O`, the cell count amounted to 3710.

As to `CCCCC/C=C\C/C=C\C/C=C\CC1OC1CCCC(=O)O` (stereo not given), the cell count was found to be 5900.

Take `CCCCC/C=C\C/C=C\CCCCCCCC(N)=O`: the cell count is 6200.

Consider `O=C(O)c1cc(N(Cc2ccccc2O)Cc2cc(O)ccc2O)ccc1O`, for which the cell count was 5160.

As to `CC(=O)N[C@@H](CSC/C=C(\C)CCC=C(C)C)C(=O)O`, the cell count stood at 5900.

Take `COCCCCCCCCCCCC(=O)O`: the cell count is 5900.

Consider `NCCNS(=O)(=O)c1cccc2cnccc12`, for which the cell count amounted to 3580.

For `CC(C)[C@@H]1NC(=O)[C@H](Cc2ccccc2)NC(=O)[C@@H](CC(=O)O)NC(=O)CNC(=O)[C@H](CCCN=C(N)N)NC1=O`, the cell count was 1320.

Regarding `N#CC(C#N)=C(N)/C(C#N)=C/c1ccc2[nH]ccc2c1`, the cell count was 5080.

Consider `CCCCCCCCCCC/C=C\C/C=C\CCCC(=O)O`, for which the cell count was determined as 5350.

For `CCCCC/C=C\C/C=C\CC1OC1C/C=C\CCCC(=O)O` (stereo not given), the cell count stood at 5810.

Take `CCCCC[C@H](O)/C=C/C=C\C=C\C=C\[C@@H](O)[C@@H](O)CCCC(=O)O`: the cell count stood at 5670.

Take `COC(=O)C[C@H](NC(=O)[C@H](C)NC(=O)[C@@H](NC(=O)OCc1ccccc1)C(C)C)C(=O)CF` (Cbz-Val-Ala-Asp(OMe)-CH2F): the cell count worked out at 5320.

With `CCCCCCCCCCCCCC(=O)N[C@@H](C)[C@H](O)c1ccccc1`, the cell count is 6160.

Regarding `CC(=O)OCOC(c1cc([N+](=O)[O-])ccc1Oc1ccc(Br)cc1)P(=O)(OCOC(C)=O)OCOC(C)=O` (stereo not given), the cell count came out at 3110.

With `CC(C)n1cnc2c(NCc3ccccc3)nc(NCCO)nc21`, the cell count came out at 2020.

As for `CCCCCCCCCCCCCCCC(=O)N[C@H](CN1CCOCC1)[C@H](O)c1ccccc1`, the cell count amounted to 5590.

`CCCCCCCCCCCCCCCC(=O)N[C@@H](COP(=O)(O)O)C(=O)O`: the cell count was 5800.

Turning to `CCCCC/C=C\C\C=C/C=C/C=C/[C@@H](SC[C@H](NC(=O)CC[C@H](N)C(=O)O)C(=O)NCC(=O)O)[C@@H](O)CCCC(=O)O`, the cell count amounted to 6410.

Consider `COc1c(C=O)c(O)cc2c1C(=O)c1ccccc1C2=O`, for which the cell count came to 2810.

Consider `N#Cc1c(-c2ccccc2)no[n+]1[O-]`, for which the cell count was 1090.

As to `CC12C=CC(=O)C=C1CCC1C2=CCC2(C)C1CC[C@@H]2C(=O)CN1CCN(c2cc(N3CCCC3)nc(N3CCCC3)n2)CC1` (stereo not given in full), the cell count amounted to 4330.

For the compound `CCCCCCCCCCCCC/C=C/[C@@H](O)[C@H](CO)NC(=O)CCCCCCCCCCCCCCC`, the cell count turned out to be 5360.

Turning to `CC/C=C\C/C=C\C/C=C\CCCCCCCCCCCC(=O)O`, the cell count came to 5970.

`CCCCC/C=C\C/C=C\C/C=C\C/C=C\CCCC(=O)O[C@@H](CO)COCCCCCCCCCCCCCCCC`: the cell count turned out to be 5620.

As to `CCCCC[C@H](O)C/C=C1/C(=O)C=C[C@@H]1C/C=C\CCCC(=O)O`, the cell count was determined as 5300.

`CCCCC/C=C\CC(O)/C=C/c1cccc(CC(O)CCCCO)n1` (stereo not given): the cell count came to 5690.
